Hits are enriched below; roughly 15% of the tested compounds scored in any of these assays.
RORg inh: qHTS for inhibitors of ROR gamma transcriptional activity. AID 2551, 2010. Nuclear receptor ROR-gamma (Mus musculus), P51450. Drosophila S2 Gal4-RORgamma UAS-luciferase reporter, 20 h. 310,000 compounds, 5.4% hits. Potency, µM (highest dose often 53.6 µM), inactives show at the highest dose activity change, negative = inhibition, actives largely listed as inhibitors; note: nearly all actives have a fitted effect of over 60% in size
Target sequence (P51450 whole entry, looked up, the tested form may be a part): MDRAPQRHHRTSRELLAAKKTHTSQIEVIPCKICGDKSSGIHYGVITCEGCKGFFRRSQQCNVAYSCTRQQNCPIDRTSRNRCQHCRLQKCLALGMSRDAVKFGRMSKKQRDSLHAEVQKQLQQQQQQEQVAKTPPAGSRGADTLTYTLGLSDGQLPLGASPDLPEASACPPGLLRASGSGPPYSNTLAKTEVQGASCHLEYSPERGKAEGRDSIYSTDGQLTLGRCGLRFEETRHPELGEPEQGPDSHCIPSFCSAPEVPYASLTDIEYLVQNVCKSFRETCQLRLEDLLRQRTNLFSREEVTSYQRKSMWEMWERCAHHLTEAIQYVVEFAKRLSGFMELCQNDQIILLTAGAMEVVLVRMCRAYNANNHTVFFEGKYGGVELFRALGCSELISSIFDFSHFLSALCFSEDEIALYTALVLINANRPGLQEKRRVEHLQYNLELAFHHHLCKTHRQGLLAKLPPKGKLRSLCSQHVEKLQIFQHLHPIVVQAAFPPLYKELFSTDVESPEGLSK
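A Gal4/UAS one-hybrid system in insect cells: metallothionein-promoter Gal4–ROR gamma fusion plus Photinus luciferase reporter. Copper sulfate 700 uM final, 20 hr ambient incubation, luminescent detection after 10 min with reagent.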
ALOX12 inh: Primary qHTS assay for inhibitors of human arachidonate 12S-lipoxygenase (ALOX12): Round 2; AID 1671190, 2021; 580,000 compounds, 1.1% hits; Polyunsaturated fatty acid lipoxygenase ALOX12 (Homo sapiens), P18054; Potency, µM (top dose mostly 108 µM), without a hit: at the highest dose activity change, negative = inhibition, hits mostly inhibitors; purified 12hLO, xylenol orange hydroperoxide absorbance
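Purified human 12hLO at 150 nM in 25 mM Hepes, 0.01% Triton X-100, pH 7.0, preincubated 15 min at room temperature with compound. Reaction started with 40 uM arachidonic acid, 30 min at room temperature. Hydroperoxide measured by Fe-xylenol orange, 573/405 nm absorbance ratio.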
ELG1 DNA repair: qHTS screen for small molecules that inhibit ELG1-dependent DNA repair in human embryonic kidney (HEK293T) cells expressing luciferase-tagged ELG1 | HEK293T ELG1-luciferase reporter, luminescence, 16 h; DNA damage induced by 5-fluorouridine | Potency, µM (titrated, usually from 46.1 µM), for the others: top-dose activity change, negative = inhibition, most hits filed as inhibitors | 330,000 compounds, 2.3% hits; note: nearly all actives have a fitted effect of over 55% in size
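Cells (2,000 per well) received 5-fluorouridine plus test compound or DMSO and were incubated 16 hr at 37 °C, 5% CO2. Luciferase activity was read by luminescence 30 min after ONE-Glo addition; signal suppression marked inhibition of damage-induced ELG1 function.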
TDP1 cell noCPT: qHTS for Inhibitors of human tyrosyl-DNA phosphodiesterase 1 (TDP1): qHTS in cells in absence of CPT. 420,000 compounds, 15% hits. DT40 Tdp1-/- hTDP1 cells, no CPT, ATP luminescence, 48 h. Potency, µM (titrated, usually from 46.2 µM), without a hit: at the highest dose activity change, negative = growth inhibition, hits mostly inhibitors. AID 686978, 2013; note: nearly all actives have a fitted effect of over 55% in size
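Chicken DT40 Tdp1-/- cells stably complemented with human TDP1 were seeded at 400 cells/well with DMSO in place of 20 nM camptothecin. After compound pinning, cells grew at least 48 hr at 37 °C; viability read by CellTiter-Glo luminescence.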
TDP1 cell CPT: qHTS for Inhibitors of human tyrosyl-DNA phosphodiesterase 1 (TDP1): qHTS in cells in presence of CPT; chicken DT40 Tdp1-/-;hTDP1 cells + 20 nM CPT, ATP luminescence, 48 h; AID 686979, 2013; 420,000 compounds, 12% hits; Potency, µM (titrated, usually from 46.2 µM), without a hit: at the highest dose activity change, negative = growth inhibition, actives largely listed as inhibitors; note: nearly all actives have a fitted effect of over 55% in size
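Chicken DT40 Tdp1-/- cells complemented with human TDP1, 400 cells/well, exposed to compounds plus 20 nM camptothecin for at least 48 h at 37 C; viability read as ATP content by CellTiter-Glo luminescence.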
VP16 counter: VP16 counterscreen qHTS for inhibitors of ROR gamma transcriptional activity | 310,000 compounds, 3.5% hits | Drosophila S2 Gal4-VP16 UAS-luciferase, luminescence, 20 h | Potency, µM (series often up to 53.6 µM), inactives show at the highest dose activity, negative = inhibition, actives largely listed as inhibitors;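 note: Gal4-VP16 expression switched on by copper sulfate through the metallothionein promoter; nearly all actives have a fitted effect of over 50% in size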
The depositor's hits bear a star; ? = inconclusive; . = not tested or not shown; [ ] = remark or other dose. Calls come from the whole dose curve; as a rule, active = well fitted curve in the direction sought with a large enough effect; inconclusive = small, poorly fitted or top-dose-only effect, or another doubt; inactive = no such curve, though single readings can be large; an effect the other way counts as inactive or inconclusive. % is set by controls: 0 for no effect and ±100 for the full control effect; potency is the fitted concentration of half-maximal effect.

SMILES	RORg inh	ALOX12 inh	ELG1 DNA repair	TDP1 cell noCPT	TDP1 cell CPT	VP16 counter
Cc1ccc(S(=O)(=O)NCc2nc3cccnc3n2Cc2ccccc2Cl)c(C)c1	.	-12%	.	?	?	.
O=C(CSc1nc2nc(-c3cccs3)cc(C(F)(F)F)c2c(=O)[nH]1)C(F)(F)F	-5%	24%	?	?	13µM*	6%
C[C@H](CO)N1C[C@H](C)[C@@H](CN(C)S(=O)(=O)c2ccc(F)cc2)Oc2ccc(NC(=O)NC3CCCCC3)cc2C1=O	.	0%	?	-22%	-5%	.
COc1cccc(C(=O)N2CC3CC(C2)[C@H]2CCCC(=O)N2C3)c1 (stereo partly drawn)	.	34%	.	.	.	.
Clc1ccc(/C=C/c2nc3ccccc3[nH]2)cc1	4.5µM*	-13%	?	?	?	7.1µM*
CCOc1ccc(C(C(=O)NCC2CCCO2)N(Cc2cccc(OC)c2)C(=O)c2snc(C(N)=O)c2N)cc1 (stereo not drawn)	20%	61%	?	?	2%	-9%
CCCCn1cnc2c1c(=O)n(CC(=O)Nc1c(CC)cccc1CC)c(=O)n2CCC	.	4%	.	.	.	.
Cc1ccccc1C(=O)N1C(C(=O)NC(C)C)COC12CCN(C(=O)c1ccc(Cl)cc1)CC2 (stereo not drawn)	.	49%	.	.	.	.
O=C1CN(C(=O)COC(=O)c2ccc(N3CCCCCC3)c([N+](=O)[O-])c2)c2ccccc2N1	?	-8%	?	-26%	3%	1%
CCOC(=O)c1sc(NC(=S)NC(=O)C23CC4CC(CC(C4)C2)C3)cc1C	6.3µM*	35µM*	2%	?	-1%	10µM*
COc1ccc(CCN2C(=O)CSC2=S)cc1OC	?	?	?	2.6µM*	2.9µM*	-11%
CS(=O)(=O)c1ncc(Cl)c(C(=O)N2CCN(c3cccc(Cl)c3)CC2)n1	.	8%	.	0.52µM*	1µM*	.
Cc1ccc(OC(C)C(=O)Nc2ccc3oc(C)nc3c2)cc1 (stereo not drawn)	.	-6%	.	.	.	.
COc1ccc(-c2nc(CSc3nncn4c3cc3occc34)c(C)o2)cc1	.	?	.	23µM*	16µM*	.
COc1ccc(Cn2c(C)ccc2C)cc1	8%	-15%	-17%	-10%	-2%	14%
O=C(C=Cc1ccco1)c1ccc2ccccc2c1	.	18µM*	.	?	?	.
COc1nc(C(=O)N2CCN(CC(F)(F)F)CC2)cc2ccccc12	.	-2%	.	.	.	.
CC1(C)Cc2cccc(OCC(=O)OCC(=O)Nc3ccc(F)c(F)c3)c2O1	.	-14%	.	.	.	.
CCOC(=O)c1c(NC(=O)CN2CCOCC2)sc2c1CCCC2=O	-22%	8%	-27%	-14%	-8%	-5%
O=C(CC(=O)c1ccncc1)c1ccccc1	.	-14%	.	?	?	.
CC1CCc2c(sc3ncn4c(SCC(=O)NCc5ccco5)nnc4c23)C1 (stereo not drawn)	6%	1%	11%	21µM*	?	-2%
CCOc1ccc(N(CC(=O)Nc2cccc(OC)c2)S(=O)(=O)c2c(C)noc2C)cc1	?	-1%	?	18µM*	13µM*	?
Cc1nc2c(O)cccc2cc1CO	10µM*	19%	1%	4%	-4%	?
CCNCc1nc2cc(Cl)ccc2c(=O)[nH]1	6.3µM*	0%	?	?	-25%	16µM*
O=C(NCCN1CCC(n2c(=O)[nH]c3ccccc32)CC1)c1ccc(F)c(C(F)(F)F)c1	.	?	.	26µM*	?	.
SMILES	RORg inh	ALOX12 inh	ELG1 DNA repair	TDP1 cell noCPT	TDP1 cell CPT	VP16 counter
COc1cc(C(=O)Nc2nc(C)c(Cc3ccc4c(c3)OCO4)s2)cc(OC)c1OC	7.9µM*	?	?	2.1µM*	1.3µM*	?
COc1ccc(S(=O)(=O)N2CCC3CC2c2c(-c4ccc(C(F)(F)F)cc4)cccc23)cc1 (stereo not drawn)	.	6%	.	5.2µM*	4.6µM*	.
CC(NC(=O)CSc1ncnc2ccccc12)c1ccccc1 (stereo not drawn)	.	38%	.	.	.	.
CCOc1ccc(CC(=O)Nc2c(C(=O)Nc3ccccc3)oc3ccccc23)cc1OCC	1%	12%	18%	?	?	-7%
COc1ccc(CC(=O)N2CCN(c3cccc(Cl)c3)CC2)cc1OC	?	?	-21%	10µM*	?	-7%
O=C(Nc1ccccc1)c1cc(=O)[nH]c2ccccc12	.	-2%	.	.	.	.
COc1ccc(-c2c(C#Cc3ccsc3)c3cc(-c4ccc5c(c4)OCCO5)ccc3n2C)cc1	.	-13%	19%	-7%	-23%	.
CCOc1ccc(C(=O)COC(=O)Cn2cnc3ccccc3c2=O)cc1	.	10%	.	.	.	.
COc1ccc(Nc2ncc(C(=O)Nc3ccc(F)cc3F)c3ccccc23)cc1	.	?	.	18µM*	13µM*	.
COc1ccc(-n2nnnc2C2CCN(S(=O)(=O)c3cccc(Cl)c3C)CC2)cc1	.	0%	.	26µM*	21µM*	.
Cc1ccc(C)c(N2CCN(C(=O)c3ccccc3Br)CC2)c1	-15%	0%	13%	16µM*	21µM*	-1%
CC(=O)Nc1cc(-c2ccccc2)cn2c(-c3ccc(F)c(Cl)c3)cnc12	.	?	.	?	23µM*	.

Screening results from PubChem BioAssay.
